For assay [1], the system named is Vero E6 infected with SARS-CoV-2. Kind of assay: morphology score (similarity to uninfected cells); higher = more like uninfected cells. Particulars: 24 h.
Assay [2] shares this test system. Kind of assay: SARS-CoV-2 infection rate relative to infected DMSO; higher = more infection, active = 60 or less. Particulars: 24 h.

In the case of `CC(C)CCNc1ncccc1C(=O)N1CCN(Cc2ccccc2)CC1` (10 µM), in assay [1], the morphology score is -0.0116. Also, the SARS-CoV-2 infection rate in assay [2] was 114% (inactive).

`COC(=O)C(c1ccccc1)C1CCCCN1` (stereo not given) (10 µM) displayed a morphology score in assay [1] of 0.0486. The SARS-CoV-2 infection rate in assay [2] is 114% (inactive).

Take `CCCNCCc1ccc(NS(=O)(=O)c2ccc(OC(F)(F)F)cc2)cc1` (10 µM): the morphology score in assay [1] is -0.19. Also, the SARS-CoV-2 infection rate in assay [2] was 110% (inactive).

Consider `CCOC(=O)N1CSC[C@H]1C(=O)O` [telmesteine] (10 µM), for which, in assay [1], the morphology score was 0.00511. Moreover, the SARS-CoV-2 infection rate in assay [2] was 99.5% (inactive).

The molecule `O=C1NCC2(CCN(CCc3ccccc3)CC2)O1` [fenspiride] (10 µM) yielded a morphology score in assay [1] of 0.208. In addition, the SARS-CoV-2 infection rate in assay [2] was 101% (inactive).

The values above are taken from the supplement of paper PMC13380429.
